# Test results published in ChEMBL document CHEMBL3988442, “University of Dundee, Small-Polar-MMV Screening Library” (2021).
# In all, about 69,000 compounds went through this assay and about 1,000 (1.4%) showed an effect of 50% or more. Many of the other results were omitted from the sample, so strong results are more common in it than they were.
# System: Leishmania donovani
# Assay: Leishmania intramacrophage assay
# Format: functional, organism-based
# Design: scale not given: in the data most compounds retested in dose-response had high values
structure (smiles),measurement,setting,value
COc1ccccc1N1CC(NC(=O)c2cc(C(C)C)nn2C)CC1=O (configuration not stated),Percent Effect,"30.3 µM, […]",57.19%
CCCc1noc(C2CC(=O)N(Cc3ccccc3)C2)n1 (configuration not stated),Percent Effect,"30.3 µM, […]",62.8%
CCc1nc2c(NCC3COc4ccccc4C3)ncnc2o1 (configuration not stated),Percent Effect,"30.3 µM, […]",35.57%
O=C(CCn1ccc2cc(Br)ccc21)NC[C@@H]1CCCN2CCCC[C@H]12,Percent Effect,"30.3 µM, […]",94.12%
c1cncc(-c2noc(CCNc3ncnc4c3CCNCC4)n2)c1,Percent Effect,"30.3 µM, […]",24.85%
O=C(Nc1nncs1)c1ccc(O)nc1,Percent Effect,"30.3 µM, […]",16.66%
O=C(O)C(F)(F)F.O=C(c1cocn1)N1C[C@H]2CCC[C@@]2(COc2ccccn2)C1,Percent Effect,"30.3 µM, […]",20.04%
Cc1cc(C)n(CC2CCCCN2CC(=O)N(C)Cc2ccco2)n1 (configuration not stated),Percent Effect,"30.3 µM, […]",-27.36%
CCCS(=O)(=O)CC(=O)N1CCN(CC2CC2)c2ccccc21,Percent Effect,"30.3 µM, […]",3.775%
O=C(c1cccnc1O)N1CCCN(c2cccnn2)CC1,Percent Effect,"30.3 µM, […]",3.038%
Cl.O=C(Nc1cc(C(F)(F)F)c[nH]c1=O)C1CCCCN1 (configuration not stated),Percent Effect,"30.3 µM, […]",10.48%
Cc1nc(C)c(C)c(N2CCC(NCCOc3ccccc3)CC2)n1,Percent Effect,"30.3 µM, […]",58.55%
Cc1ccc(SCCN(C)C(=O)c2cn([C@H]3CC[C@@H](N)CC3)nn2)cc1,Percent Effect,"30.3 µM, […]",-26.18%
Cc1cccc(OCC2CCCN(C(=O)CN(C)C3CCNCC3)C2)c1 (configuration not stated),Percent Effect,"30.3 µM, […]",48.81%
CCNc1ncc(-c2cc(-c3ccn(C)c3)nc(N)c2C#N)cn1,Percent Effect,"30.3 µM, […]",-7.222%
CN1CCCN(C(=O)c2csc(-c3ccc(C(F)(F)F)cc3)n2)CC1,Percent Effect,"30.3 µM, […]",-34.88%
CCc1nc(C2CCCN2CCC(=O)N2CCc3ccccc32)no1 (configuration not stated),Percent Effect,30 µM,-5.363%
Cc1cc(C(=O)Nc2nnn[nH]2)ccc1I,Percent Effect,"30.3 µM, […]",2.496%
O=C(O)C(F)(F)F.O=C(O)C(F)(F)F.O=C(O)C(F)(F)F.c1cncc(COCc2cncc3c2CCN(Cc2ccoc2)C3)c1,Percent Effect,"30.3 µM, […]",3.293%
Cc1nc(N2CCCC2)nc2c1CCN(C(=O)N1CCCC1)CC2,Percent Effect,"30.3 µM, […]",-2.559%
Cc1nc(N2CCCC2)nc2c1CCN(C(=O)c1ccoc1C)CC2,Percent Effect,"30.3 µM, […]",54.38%
Cc1cc(C(=O)N2CCc3nc(N4CCCC4)nc(C)c3CC2)c(C)o1,Percent Effect,"30.3 µM, […]",44.41%
CCn1ccc(C(=O)N2CCCC2(C)c2nc(C)cc(N(C)C)n2)n1 (configuration not stated),Percent Effect,"30.3 µM, […]",26.06%
CC(C)CNC(=O)C(C)N1CCN(C2CCN(C(C)C)CC2)CC1 (configuration not stated),Percent Effect,"30.3 µM, […]",19.26%
CCC(=O)N1CCC(c2nc(C)c3c(n2)N(C)CCC3)CC1,Percent Effect,"30.3 µM, […]",31.8%
CCN(CC)C(=O)CN1CCC(c2nc(C)c3c(n2)N(C)CCC3)CC1,Percent Effect,"30.3 µM, […]",-13.08%
CCN(CC)C(=O)CN1CCCC(c2nc(C)c3c(n2)N(C)CCC3)C1 (configuration not stated),Percent Effect,"30.3 µM, […]",94.66%
CS(=O)(=O)NC1CCCN(C(=O)Nc2cccnc2N2CCCC2)C1 (configuration not stated),Percent Effect,"30.3 µM, […]",64.13%
CS(=O)(=O)NCC1CCCN(C(=O)Nc2cccnc2N2CCCC2)C1 (configuration not stated),Percent Effect,"30 µM, 30.03 µM",4.026%
CS(=O)(=O)NC1CCCN(C(=O)Nc2cccnc2)C1 (configuration not stated),Percent Effect,30 µM,-4.572%
CCOCc1cncc2c1CCN(C(=O)c1cscn1)C2.O=C(O)C(F)(F)F,Percent Effect,"30.3 µM, […]",5.62%
Cc1ccc(C(=O)NC2CCN(C(C)C)C2)c(=O)[nH]1 (configuration not stated),Percent Effect,"30.3 µM, […]",39.11%
Cc1ccc(C(=O)NC2CCCN(S(C)(=O)=O)C2)c(=O)[nH]1 (configuration not stated),Percent Effect,"30.3 µM, […]",4.219%
Cc1ccc(C(=O)NC2CCN(S(C)(=O)=O)CC2)c(=O)[nH]1,Percent Effect,"30.3 µM, […]",59.71%
CNC(=O)C1CN(c2cc(C)ncn2)CCN1Cc1ccccc1 (configuration not stated),Percent Effect,"30.3 µM, […]",-5.457%
CCOC(=O)N1CCN(C(=O)c2cc(-c3ccccc3F)on2)CC1,Percent Effect,"30.3 µM, […]",-28.98%
CCOC(=O)N1CCN(C(=O)c2cc(-c3ccc(C)cc3)on2)CC1,Percent Effect,"30.3 µM, […]",67.95%
CCOC(=O)N1CCN(C(=O)c2cc(-c3ccc(Cl)cc3Cl)on2)CC1,Percent Effect,"30.3 µM, […]",18.25%
Cn1cc(C(=O)N2CC[C@@H]3[C@@H]2CCN3c2ncc(F)cn2)cn1.O=C(O)C(F)(F)F,Percent Effect,"30.3 µM, […]",4.387%
Cc1ccsc1CNC(=O)c1ccc(N2CCOC2=O)cc1,Percent Effect,"30.3 µM, […]",-0.1452%
COc1cccc(COC(C)C(=O)N(C)Cc2nnc3n2CCC3)c1 (configuration not stated),Percent Effect,"30.3 µM, […]",-15.17%
Cc1cc(C(=O)NC(COCC(C)C)c2ccco2)no1 (configuration not stated),Percent Effect,"30.3 µM, […]",10.39%
CCc1ccc(CN(CCN(C)C)Cc2ccc(C)s2)nc1,Percent Effect,"30.3 µM, […]",60.62%
COc1ncc(CN(CCN(C)C)Cc2ccc(C)s2)cn1,Percent Effect,"30.3 µM, […]",1.942%
CCNc1ncc(CN(CCN(C)C)Cc2ccc(C)s2)cn1,Percent Effect,"30.3 µM, […]",7.089%
CN(C)C(=O)COCC1CN(Cc2ccoc2)Cc2ncn(C)c21.O=C(O)C(F)(F)F.O=C(O)C(F)(F)F (configuration not stated),Percent Effect,"30.3 µM, […]",13.81%
O=C(NCC(F)(F)F)c1ccncc1,Percent Effect,"30.3 µM, […]",80.67%
O=C(NCC(F)(F)C(F)F)c1ccncc1,Percent Effect,"30.3 µM, […]",-13.6%
O=C(NCC(F)(F)C(F)F)c1cccnc1,Percent Effect,"30.3 µM, […]",3.821%
CCC(C)N(Cc1cccnc1)Cc1cc2c(cc1Cl)OCO2 (configuration not stated),Percent Effect,"30.3 µM, […]",69.06%
CCC(C)N(Cc1cccnc1)Cc1ccc2c(c1)OCCO2 (configuration not stated),Percent Effect,"30.3 µM, […]",27.15%
CCC(C)N(Cc1cccnc1)Cc1cc2c(cc1OC)OCO2 (configuration not stated),Percent Effect,"30.3 µM, […]",16.2%
CC(C)CN1C(=O)CC(N2CCN(c3ccc(F)cc3)CC2)C1=O (configuration not stated),Percent Effect,"30.3 µM, […]",-25.93%
CC(C)NC(=O)c1nc(Cn2c(C(F)F)nc3ccccc32)no1,Percent Effect,"30.3 µM, […]",-22.55%
O=C(NC1CC1)c1nc(Cn2c(C(F)F)nc3ccccc32)no1,Percent Effect,"30.3 µM, […]",-15.36%
CC(C)NC(=O)c1nc(Cn2c(C(F)(F)F)nc3ccccc32)no1,Percent Effect,"30.3 µM, […]",55.95%
CCc1nnc2n1CCN(CC(O)c1ccc3c(c1)OCCO3)C2 (configuration not stated),Percent Effect,30 µM,-7.197%
CC(C)(C)OC(=O)N1CCN(S(C)(=O)=O)C2(CCCCC2)C1,Percent Effect,"30.3 µM, […]",27.8%
CC(C)(C)OC(=O)N1CCN(S(=O)(=O)CCCC#N)C2(CCCCC2)C1,Percent Effect,"30.3 µM, […]",52.1%
CN(C)S(=O)(=O)N1CCN(C(=O)OC(C)(C)C)CC12CCCCC2,Percent Effect,"30.3 µM, […]",5.768%
CN1CCN(CC2(O)CCCN(S(=O)(=O)c3cn[nH]c3)CC2)CC1 (configuration not stated),Percent Effect,"30.3 µM, […]",4.995%
Cc1ccc(CN2CCN(Cc3nccn3C)[C@H]3CS(=O)(=O)C[C@H]32)o1,Percent Effect,"30.3 µM, […]",16.96%
CCn1cc(N2Cc3nc(N4CCOCC4)ncc3C2=O)cn1,Percent Effect,"30 µM, 30.03 µM",-6.754%
Cn1cc(N2Cc3nc(N4CCOCC4)ncc3C2=O)cn1,Percent Effect,"30.3 µM, […]",59.37%
CC(C)n1cc(N2Cc3nc(N4CCOCC4)ncc3C2=O)cn1,Percent Effect,"30.3 µM, […]",32.93%
CN(C)Cc1ccc(C(N)=O)cc1NC(=O)c1cccc(C#N)c1,Percent Effect,"30.3 µM, […]",0.5381%
CC(=O)N1CCC(Cc2cccc(-c3ccnn3C)n2)CC1,Percent Effect,"30.3 µM, […]",7.143%
CN(CCNC(=O)Nc1ccn(C)n1)Cc1ccc(F)cc1,Percent Effect,"30.3 µM, […]",-20.54%
CN(CCNC(=O)Nc1cnn(C)c1)Cc1ccc(F)cc1,Percent Effect,"30.3 µM, […]",-44.73%
CN(CCNC(=O)Nc1nccs1)Cc1ccc(F)cc1,Percent Effect,"30.3 µM, […]",53.32%
CCSCc1cccc(NC2CCN(C)C2=O)c1 (configuration not stated),Percent Effect,"30.3 µM, […]",-1.156%
COCCCN(C)c1cc(C(F)(F)F)nc(-c2cccnc2)n1,Percent Effect,"30.3 µM, […]",1.301%
Cl.c1ccc(-c2ccc(C3CNCCO3)nc2)cc1 (configuration not stated),Percent Effect,"30 µM, 30.03 µM",21.61%
CCNC(=O)N(Cc1ccoc1)C1CCCCC1,Percent Effect,"30.3 µM, […]",-8.85%
COc1cc(CSc2nnc(N)n2C2CC2)ccc1SC,Percent Effect,"30.3 µM, […]",3.668%
CC(C)(C)c1ncc(C(=O)N2CCC(N3CCSCC3)CC2)c(O)n1,Percent Effect,"30.3 µM, […]",-1.593%
NC(=O)C(CNC(=O)Cc1ccsc1)Cc1ccc(F)cc1 (configuration not stated),Percent Effect,"30.3 µM, […]",32.76%
Cc1ccc(CC(=O)NCC(Cc2ccc(F)cc2)C(N)=O)cn1 (configuration not stated),Percent Effect,"30.3 µM, […]",53.64%
NC(=O)C(CNC(=O)Cc1ccc(F)cc1)Cc1ccc(F)cc1 (configuration not stated),Percent Effect,"30 µM, 30.03 µM",16.98%
CSc1ncnc(NCc2cccs2)c1C#N,Percent Effect,"30.3 µM, […]",10.2%
COCCCN1Cc2cccc(NC(=O)c3ccccc3C)c2C1,Percent Effect,"30.3 µM, […]",-0.887%
O=C(NCc1ccco1)[C@H]1CC[C@@H]2[C@@H](CCN2Cc2nccs2)O1.O=C(O)C(F)(F)F,Percent Effect,"30.3 µM, […]",-4.08%
COCC[C@]1(O)CCN(Cc2nc(C(C)C)cs2)C[C@H]1C,Percent Effect,"30.3 µM, […]",-0.9404%
COCCn1ccnc1CN(Cc1ccccn1)Cc1sccc1C,Percent Effect,"30.3 µM, […]",60.02%
COCCN(Cc1ccccn1)Cc1sccc1C,Percent Effect,"30.3 µM, […]",0.646%
COCCN(Cc1sccc1C)Cc1nccn1CCOC,Percent Effect,"30.3 µM, […]",16.06%
CS(=O)(=O)c1ccccc1-n1cc(NC(=O)CC2C=CCC2)cn1 (configuration not stated),Percent Effect,"30.3 µM, […]",4.466%
CN(CC(=O)Nc1cnn(-c2ccccc2S(C)(=O)=O)c1)C1CC1,Percent Effect,"30.3 µM, […]",52.47%
CC(C)(C)CC(=O)Nc1cnn(-c2ccccc2S(C)(=O)=O)c1,Percent Effect,"30.3 µM, […]",13.51%
CC(C)c1cc(=O)[nH]c(-c2ccccc2CN2CCCCCC2)n1,Percent Effect,"30.3 µM, […]",1.494%
CCc1nc2c(c(C)c(C)n2Cc2cccnc2)c(N)c1C,Percent Effect,"30.3 µM, […]",13.69%
Cc1c(C)n(Cc2ccccn2)c2nc3c(c(N)c12)CCCC3,Percent Effect,"30 µM, 30.03 µM",-5.276%
CCCc1nc2c(c(C)c(C)n2Cc2ccncc2)c(N)c1CC,Percent Effect,"30.3 µM, […]",13.89%
Cc1c(C)n(Cc2ccncc2)c2nc3c(c(N)c12)CCCC3,Percent Effect,"30.3 µM, […]",9.739%
CCCc1nc2c(c(C)c(C)n2Cc2cccnc2)c(N)c1CC,Percent Effect,"30.3 µM, […]",64.41%
CCCc1nc2c(c(C)c(C)n2Cc2ccccn2)c(N)c1CC,Percent Effect,"30.3 µM, […]",98.46%
O=C(Cc1ccon1)N1CCN(c2ccc(F)cc2Cl)CC1,Percent Effect,"30.3 µM, […]",4.988%
CNC(=O)c1cnn2c(C3CCCN3C)ccnc12 (configuration not stated),Percent Effect,"30.3 µM, […]",-0.3512%
CCN1CCC2(CCN(c3ncccn3)CC2)C1=O.O=C(O)C(F)(F)F,Percent Effect,"30.3 µM, […]",-8.891%
Cc1cc(C(=O)NCC(C)C)nn1C,Percent Effect,"30.3 µM, […]",3.079%
Cc1ccc(F)c(OC2CCCN(c3cnn(C)c3)C2=O)c1 (configuration not stated),Percent Effect,"30.3 µM, […]",1.572%
CN(Cc1nccn1C)S(=O)(=O)Cc1cccc(C#N)c1,Percent Effect,"30.3 µM, […]",3.121%
